Results filed as inconclusive are left out. A number with no mark means an inactive call. Active and inactive are the calls of the source. The call rests on the fitted dose curve; in most records, active means well fitted inhibition curve with a large enough effect; inconclusive means small, poorly fitted or top-dose-only effect; inactive means flat fitted curve, though single readings scatter.
What follows are compounds tested against Glutathione peroxidase 1 (Homo sapiens) (UniProt P07203) (assay: Primary qHTS Assay for Inhibitors of Recombinant Selenoprotein Glutathione Peroxidase 1 (GPX1) (AID 1845191; further: nearly all actives have a fitted effect of over 65% in size)). Conditions: recombinant GPX1, GR-coupled NADPH fluorescence, 15 min; series mostly up to 27.7 µM; activity, negative = inhibition: at the top concentration.
Glutathione peroxidase 1 (Homo sapiens), sequence (P07203 whole entry, looked up): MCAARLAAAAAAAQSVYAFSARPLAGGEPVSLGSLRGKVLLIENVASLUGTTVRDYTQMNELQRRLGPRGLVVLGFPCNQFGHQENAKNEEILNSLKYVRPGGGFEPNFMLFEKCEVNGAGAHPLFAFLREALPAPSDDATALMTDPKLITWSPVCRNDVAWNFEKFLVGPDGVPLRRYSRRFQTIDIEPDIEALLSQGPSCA
How it was run: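 10 nM GPX1 + cpd, 30 min RT; start w/ 1 mM GSH, 0.5 mM cumene hydroperoxide, 0.5 mM NADPH, 100 nM GR, 0.01% BSA; buffer 50 mM Tris-HCl pH 7.5, 2 mM EDTA, 150 mM NaCl; Fl 340/450, 0 & 15 min.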
On the % scale 0 is the no-effect control and ±100 the full control effect.

Structure (SMILES) | outcome | activity, negative = inhibition
COC1OC(OC)C(O)(CCC2(C)C(C)CCC3(C)C2CC(O)C(O)C32CO2)C1O (centres undefined) | inactive | 
CC(=O)O[C@@H]1C[C@@H](C)[C@](O)(CCC2=CC(=O)OC2)[C@@]2(C)CCCC(C)(C)C12 (some centres undefined) | inactive | 
COC(=O)c1cc(OC)cc(OC)c1C(=O)c1c(OC)cc2c(c1O)C1CCC(O)C(C)(O2)O1 (centres undefined) |  | -13.9%
COc1cc(O)c2c(c1)C1(OC2=O)C(C)=CC(=O)C1O (centres undefined) |  | 4.32% [at 48.8 µM]
CC(O)/C=C/C1(O)C(C)C(O)C(O[C@@H]2O[C@H](CO)[C@@H](O)[C@H](O)[C@H]2O)CC1(C)C (some centres undefined) |  | -4.83%
C/C(CO)=C1/CCC23COC(C2)C(O)(C(=O)O)CCC13 (centres undefined) |  | -7.89% [at 48.8 µM]
CC(=O)/C=C/C1(O)C(C)=CC(=O)CC1(C)C (centres undefined) |  | 3.72% [at 48.8 µM]
N[C@@H](CC(=O)Nc1ccc(Oc2cc(F)c(F)cc2Br)cc1)C(=O)O |  | -5.28% [at 48.8 µM]
CC1=CC2=C(C)C(=O)C(C)(O)C(O)C2CO1 (centres undefined) | inactive [at 48.8 µM] | 
CC(C)C1C(OC(=O)/C=C/c2ccccc2)CC2(C)OC2CCC2(C)OC2C1O (centres undefined) | inactive | 
CCOC(=O)c1ccc(NC2CCCCC2)c(N)c1 |  | -20.9% [at 48.8 µM]
OC[C@H]1O[C@@H](OCc2ccccc2)[C@H](O[C@@H]2OC[C@@H](O)[C@H](O)[C@H]2O)[C@@H](O)[C@@H]1O |  | 1.2%
CC(C)c1ccc2c(c1)C(O)CC1C(C)(CO)CCCC21C (centres undefined) | inactive [at 48.8 µM] | 
C/C=C/C=C/[C@@H]1O[C@](O)([C@H](CC)C(=O)NC/C=C/C=C(\C)[C@@H](OC)[C@@H](C)[C@@H]2O[C@H](/C=C/C=C/C=C(\C)C(=O)c3c(O)ccn(C)c3=O)[C@H](O)[C@@H]2O)[C@H](O)[C@H](O)C1(C)C | inactive [at 15.3 µM] | 

Source: PubChem BioAssay (NCATS)
